High-throughput results (PubChem)
The list is not random: actives were taken first. Their share in the collection is about 3.3%.
eIF4E-4G inh: eIF4E–eIF4G protein interaction inhibitors, primary screen, biochemical, uHTS, TR-FRET, eIF4GI fragment; Eukaryotic translation initiation factor 4E (Mus musculus) + Eukaryotic translation …; TR-FRET eIF4E-eIF4GI(517-606) binding, 2 h; inhibition, % at 21.7 µM; 220,000 compounds, 0.37% hits; AID 782, 2007;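 note: 0% = full FRET control wells and 100% = background wells lacking eIF4GI fragment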
14-3-3 Bad inh: inhibitors of 14-3-3 zeta/Bad binding, primary screen, biochemical, TR-FRET, bovine 14-3-3 zeta | inhibition, % at 21.7 µM | TR-FRET 14-3-3zeta/Dy647-pBad peptide displacement, 1 h | 220,000 compounds, 0.71% hits | 14-3-3 protein zeta/delta (Bos taurus), P63103;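 active = inhibition above about 70%, limit read from the data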;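 note: 0% = full 14-3-3 plus peptide FRET controls and 100% = background without 14-3-3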
Target sequence (P63103 whole entry, looked up): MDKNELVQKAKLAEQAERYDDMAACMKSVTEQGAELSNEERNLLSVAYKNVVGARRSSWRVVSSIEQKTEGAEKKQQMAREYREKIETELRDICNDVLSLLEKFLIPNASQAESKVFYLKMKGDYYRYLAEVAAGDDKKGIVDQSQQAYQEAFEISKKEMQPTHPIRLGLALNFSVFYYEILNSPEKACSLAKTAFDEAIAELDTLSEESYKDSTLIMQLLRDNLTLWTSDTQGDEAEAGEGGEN
p47phox inh: p47phox/p22phox peptide binding inhibitors, primary screen, biochemical, uHTS, NADPH oxidase regulatory subunit; Neutrophil cytosol factor 1 (Homo sapiens), P14598; fluorescence polarization, 2 h; inhibition, % at 24.7 µM; 220,000 compounds, 0.53% hits; AID 1274, 2008;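 note: 0% = p47phox with labelled peptide and 100% = labelled peptide alone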
Target sequence (P14598 whole entry, looked up): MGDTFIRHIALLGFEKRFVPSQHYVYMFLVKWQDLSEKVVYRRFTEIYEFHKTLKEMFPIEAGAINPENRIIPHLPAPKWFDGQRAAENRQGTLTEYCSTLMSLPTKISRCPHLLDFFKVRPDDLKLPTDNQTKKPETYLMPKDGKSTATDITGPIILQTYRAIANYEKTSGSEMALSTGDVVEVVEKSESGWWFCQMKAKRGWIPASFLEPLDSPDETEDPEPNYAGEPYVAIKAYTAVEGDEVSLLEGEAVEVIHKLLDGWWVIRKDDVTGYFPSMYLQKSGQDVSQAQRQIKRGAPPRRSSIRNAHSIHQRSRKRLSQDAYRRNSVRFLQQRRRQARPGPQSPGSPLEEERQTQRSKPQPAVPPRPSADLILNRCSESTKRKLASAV
Mcl1 Bid PPI: Mcl-1/Bid binding inhibitors, primary screen, biochemical, TR-FRET, 1536-well; Induced myeloid leukemia cell differentiation protein Mcl-1 (Homo sapiens), Q07820; TR-FRET Mcl-1/Bid-Dy647 peptide binding; AID 1021, 2008; inhibition, % at 21.7 µM; 220,000 compounds, 0.97% hits;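 active = compounds that cut the binding signal by more than half at the single screening dose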;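 note: His-tagged Mcl-1 with europium anti-His antibody binding Bid BH3 peptide; 0% = Mcl-1 plus peptide wells and 100% = peptide-only wells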
Bim-Mcl-1: inhibitors of Bim peptide binding to Mcl-1, primary screen, biochemical, bead-based flow cytometry, multiplex | Induced myeloid leukemia cell differentiation protein Mcl-1 (Homo sapiens), Q07820 | Bim peptide-Mcl-1 binding | inhibition, % at 10 µM | 190,000 compounds, 0.1% hits; in the data active = inhibition above about 40%;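 note: 0% = no compound tracer wells and 100% = peptide blocker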
Mcl1-Noxa inh: Mcl-1/Noxa binding inhibitors, primary screen, biochemical, TR-FRET, 1536-well; TR-FRET Mcl-1/Noxa peptide binding, 2 h; 220,000 compounds, 1.5% hits; inhibition, % at 21.7 µM;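 active = compounds that cut the protein-peptide binding signal by more than 50% relative to plate controls in a single-dose test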;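 note: His-tagged Mcl-1 with rhodamine Noxa BH3 peptide and terbium anti-His antibody; 0% = Mcl-1 plus Noxa peptide wells and 100% = peptide-only wells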
* = called active by the depositor; [ ] = dose if it differs, or a comment.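 Rule for the calls, unless noted: active = inhibition above about 30% (limit read from the data); inactive = the rest.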

Screening O=C(CSc1cccc[n+]1[O-])Nc1cc([N+](=O)[O-])ccc1Cl returned eIF4E-4G inh 1, 14-3-3 Bad inh -6, p47phox inh -4, Mcl1 Bid PPI -12, Bim-Mcl-1 0 and Mcl1-Noxa inh 17.
For CN(C)Cc1ccccc1Sc1ccc(Br)cc1 the results were eIF4E-4G inh 20, 14-3-3 Bad inh -9, p47phox inh -2, Mcl1 Bid PPI -15, Bim-Mcl-1 -5 and Mcl1-Noxa inh 3.
C=CS(=O)(=O)c1sc(Cl)c(N2CCOCC2)c1[N+](=O)[O-] was read as eIF4E-4G inh 14, 14-3-3 Bad inh 43, p47phox inh 23, Mcl1 Bid PPI 69*, Bim-Mcl-1 8 and Mcl1-Noxa inh 67*.
COc1ccc(NC(=O)CN(C)C(C)C(=O)N2CCCCC2)cc1 (centres undefined) was read as eIF4E-4G inh -3, 14-3-3 Bad inh 66, p47phox inh -1, Mcl1 Bid PPI 56*, Bim-Mcl-1 -3 and Mcl1-Noxa inh 24.
For Cc1nc2ccc(NC(=O)Cc3c(F)cccc3Cl)cc2s1 the results were eIF4E-4G inh 7, 14-3-3 Bad inh -1, p47phox inh -22, Mcl1 Bid PPI -69 and Mcl1-Noxa inh 8.
For O=C(NCCN1C(=O)S/C(=C\c2ccc(Cl)c(Cl)c2)C1=O)c1cnccn1 the results were eIF4E-4G inh 10, 14-3-3 Bad inh -13, p47phox inh 1, Mcl1 Bid PPI -23, Bim-Mcl-1 2 and Mcl1-Noxa inh 58*.
For Oc1ccccc1NCC(O)Cn1ccc2ccccc21 (centres undefined) the results were eIF4E-4G inh 9, 14-3-3 Bad inh 41, p47phox inh -2, Mcl1 Bid PPI 33, Bim-Mcl-1 1 and Mcl1-Noxa inh 74*.
For O=C(O)c1ccccc1NS(=O)(=O)c1cccc2cccnc12 the results were eIF4E-4G inh -1, 14-3-3 Bad inh 31, p47phox inh -5, Mcl1 Bid PPI -4, Bim-Mcl-1 -3 and Mcl1-Noxa inh -1.
CCOC(=O)C(NCCCCl)c1ccccc1 (centres undefined) was read as eIF4E-4G inh 4, 14-3-3 Bad inh 73*, p47phox inh -2, Mcl1 Bid PPI -20, Bim-Mcl-1 2 and Mcl1-Noxa inh 7.
For COc1ccc(O)c(C(=O)/C=C/c2cc3ccccc3o2)c1 the results were eIF4E-4G inh -1, 14-3-3 Bad inh 0, p47phox inh -2, Mcl1 Bid PPI 67* and Mcl1-Noxa inh 14.
COc1ccc(S(=O)(=O)N2CCN(C(=O)Cc3cccs3)CC2)cc1 was read as eIF4E-4G inh -5, 14-3-3 Bad inh -3, p47phox inh 3, Mcl1 Bid PPI 4, Bim-Mcl-1 -4 and Mcl1-Noxa inh 10.
CC1CCN(C(=O)c2ccc3c(Cl)c4c(nc3c2)CCCC4)CC1 was read as eIF4E-4G inh 82*, 14-3-3 Bad inh -12, p47phox inh -2, Mcl1 Bid PPI -24, Bim-Mcl-1 0 and Mcl1-Noxa inh 15.
CC(C)OC(=O)CSc1nc(Cc2ccccc2)nc2ccccc12 was read as eIF4E-4G inh -2, 14-3-3 Bad inh -1, p47phox inh -11, Mcl1 Bid PPI -8, Bim-Mcl-1 -1 and Mcl1-Noxa inh 9.
Screening CC1(C)CC(=O)c2c(oc3ccc(NS(=O)(=O)c4cccc5cccnc45)cc23)C1 returned eIF4E-4G inh 0, 14-3-3 Bad inh 0, p47phox inh 1, Mcl1 Bid PPI -32, Bim-Mcl-1 0 and Mcl1-Noxa inh -12.
For CCC(=O)NC(c1ccc(N(C)C)cc1)c1c(O)ccc2ccccc12 (centres undefined) the results were eIF4E-4G inh 2, 14-3-3 Bad inh -2, p47phox inh -2, Mcl1 Bid PPI -18, Bim-Mcl-1 1 and Mcl1-Noxa inh 51*.
O=C(CSc1ncn(-c2ccccc2)n1)N1CCc2ccccc21 was read as eIF4E-4G inh 31*[fluorescence artefact?], 14-3-3 Bad inh -1, p47phox inh -15, Mcl1 Bid PPI -8, Bim-Mcl-1 -4 and Mcl1-Noxa inh 12.
Screening O=C(/C=C\c1ccco1)c1ccc(NC(=O)c2ccco2)cc1 returned eIF4E-4G inh 17, 14-3-3 Bad inh 12, p47phox inh -20, Mcl1 Bid PPI -86, Bim-Mcl-1 0 and Mcl1-Noxa inh 76*.
`COc1ccc(NC(=O)CN2C(=O)C(C)Oc3ccccc32)cc1` (centres undefined) gave eIF4E-4G inh 4, 14-3-3 Bad inh -4, p47phox inh -1, Mcl1 Bid PPI 1, Bim-Mcl-1 0 and Mcl1-Noxa inh -2.
O=C(CSc1ccc(C(F)(F)F)cc1[N+](=O)[O-])Nc1ccc2ccccc2c1 was read as eIF4E-4G inh 8, 14-3-3 Bad inh 1, p47phox inh -1, Mcl1 Bid PPI 1, Bim-Mcl-1 -2 and Mcl1-Noxa inh 0.
For COCCn1cnnc1SCC(=O)Nc1sccc1C(N)=O the results were eIF4E-4G inh 4, 14-3-3 Bad inh -1, p47phox inh -9, Mcl1 Bid PPI -6, Bim-Mcl-1 0 and Mcl1-Noxa inh 31.
CN(C)c1ccc(NC(=O)Nc2csc3ccccc23)cc1 was read as eIF4E-4G inh 10, 14-3-3 Bad inh 6, p47phox inh -3, Mcl1 Bid PPI -8 and Mcl1-Noxa inh 57*.
`O=C(CSc1cccs1)Nc1ccc(Cl)cc1` gave eIF4E-4G inh -2, 14-3-3 Bad inh 3, p47phox inh 1, Mcl1 Bid PPI -8 and Mcl1-Noxa inh 12.
For CCOC(=O)c1sc(N2N=C(C)C(N=Nc3cccc(C)c3)C2=O)nc1C (centres undefined) the results were eIF4E-4G inh 9, 14-3-3 Bad inh 97*, p47phox inh 28, Mcl1 Bid PPI 86* and Mcl1-Noxa inh 35.
Screening CN1C(C(=O)NCc2ccc(OC(F)(F)F)cc2)CC2Cn3c(nc4ccccc43)C21 (centres undefined) returned eIF4E-4G inh -4, 14-3-3 Bad inh -6, p47phox inh -11, Mcl1 Bid PPI -26 and Mcl1-Noxa inh -9.
Screening CC(Oc1ccc2ccc(=O)oc2c1)C(=O)c1ccccc1 (centres undefined) returned eIF4E-4G inh 11, 14-3-3 Bad inh 33, p47phox inh 2, Mcl1 Bid PPI 52*, Bim-Mcl-1 -6 and Mcl1-Noxa inh -4.
